Structures are written as SMILES. Where a name gives a salt, the structure may show the parent alone.

The experiment relates to Ruminococcus gnavus DSM 108212. Kind of experiment: fold change of Tryptamine concentration vs plate DMSO controls (fold change (ratio)); higher = more amine produced, active = hit call of the paper (significant change in both replicates, either direction). The note with it: incubation time: 27 h, anaerobic, 37 °C. Put shortly:
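Each value is the fold change relative to DMSO-only wells on the same plate. Four gut bacterial strains were grown anaerobically in mGAM at 37 °C for 27 h in 80 µL wells, starting at OD 0.1 before a 1:1 dilution, with compounds at 20 µM final (sweeteners 50 µM). Whole cultures were extracted with cold acetonitrile/methanol containing 0.1% formic acid, centrifuged, and amines were quantified by LC–triple-quadrupole MS (dynamic MRM) against external calibration curves with within-batch drift correction. Values are means of 2 biological replicates.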
In the case of `CC#C[C@]1(O)CC[C@H]2[C@@H]3CCC4=CC(=O)CCC4=C3[C@@H](c3ccc(N(C)C)cc3)C[C@@]21C` [Mifepristone] (20 µM), the “fold change of Tryptamine concentration” value was 0.975 (inactive).
Next, `C[C@]12CC[C@@H]3c4ccc(O)cc4CC[C@H]3[C@@H]1CCC2=O` [Estrone] (20 µM): 0.894 (inactive); `O=C(O)c1cccnc1Nc1cccc(C(F)(F)F)c1` [Niflumic acid] (20 µM): 1.02 (inactive).
Next, `OCCN1CCN(CCCN2c3ccccc3C=Cc3ccccc32)CC1` [Opipramol dihydrochloride] (20 µM): 1.02 (inactive); `COCC1=C(C(=O)OC(C)OC(=O)OC(C)C)N2C(=O)[C@@H](NC(=O)/C(=N\OC)c3csc(N)n3)[C@H]2SC1` (some centres not stated) [Cefpodoxime proxetil] (20 µM): 0.622 (inactive).
Next, `CN(CCOc1ccc(CC2SC(=O)NC2=O)cc1)c1ccccn1` (configuration not stated) [Rosiglitazone hydrochloride] (20 µM): 1.08 (inactive); `CC(C(=O)O)c1ccc(-c2ccccc2)c(F)c1` (configuration not stated) [Flurbiprofen] (20 µM): 0.937 (inactive).
In the case of `CCCCc1oc2ccc(NS(C)(=O)=O)cc2c1C(=O)c1ccc(OCCCN(CCCC)CCCC)cc1` [Dronedarone hydrochloride] (20 µM), the “fold change of Tryptamine concentration” value was 0.8 (inactive).
With `O=C(COc1ccc(Cl)cc1)N1CCN(Cc2ccc3c(c2)OCO3)CC1` [Fipexide hydrochloride] (20 µM) the figure was 0.945 (inactive); with `CCCCCCCCCCCCCCCC[N+](C)(C)CCN(Cc1ccc(OC)cc1)c1ncccn1` [Thonzonium bromide] (20 µM), 0.742 (active).
Next, `C#C[C@]1(O)CC[C@H]2[C@@H]3CCc4cc(OC)ccc4[C@H]3CC[C@@]21C` [Mestranol] (20 µM): 0.893 (inactive); `OC(CCN1CCCCC1)(c1ccccc1)C1CCCCC1` (configuration not stated) [Trihexyphenidyl-D,L hydrochloride] (20 µM): 0.874 (inactive); `O=C(Cn1cnnn1)N[C@@H]1C(=O)N2C(C(=O)O)=C(CSc3nncs3)CS[C@H]12` [Ceftezole] (20 µM): 0.114 (active).
On to `CCOc1ccc(NC(N)=O)cc1` [(4-Ethoxyphenyl)urea] (50 µM), for which the “fold change of Tryptamine concentration” value is 0.999 (inactive).
On to `NC(=O)c1ncn([C@@H]2O[C@H](CO)[C@@H](O)[C@H]2O)n1` [Ribavirin] (20 µM), for which the “fold change of Tryptamine concentration” value is 0.994 (inactive).
Consider `CC1(C)S[C@@H]2[C@H](NC(=O)C(C(=O)O)c3ccccc3)C(=O)N2[C@H]1C(=O)O` (some centres not stated) [Carbenicillin disodium salt] (20 µM), for which the “fold change of Tryptamine concentration” value is 0.0824 (active).
Take `O=C(c1ccccc1)c1ccc2n1CCC2C(=O)O` (configuration not stated) [Ketorolac tromethamine] (20 µM): the “fold change of Tryptamine concentration” value was 1.03 (inactive).
With `CN(C(=O)CN(CCO)CC(=O)N(C)C(C)(C)Cc1ccccc1)C(C)(C)Cc1ccccc1` [Oxethazaine] (20 µM) the figure was 0.602 (active); with `CCOC(=O)[C@H](CCc1ccccc1)N[C@@H](C)C(=O)N1Cc2ccccc2C[C@H]1C(=O)O` [Quinapril hydrochloride] (20 µM), 1.03 (inactive).
Regarding `CC[N+]1(CC)CCC(=C(c2ccccc2)c2ccccc2)C1C` (configuration not stated) [Prifinium Bromide] (20 µM), the “fold change of Tryptamine concentration” value was 0.907 (inactive).
`O=P(O)(O)C(Cl)(Cl)P(=O)(O)O` [Clodronate disodium] (20 µM): the “fold change of Tryptamine concentration” value is 0.999 (inactive).
On to `CCOC(=O)[C@@](C)(N)Cc1ccc(O)c(O)c1` [Methyldopate hydrochloride] (20 µM), for which the “fold change of Tryptamine concentration” value is 1.09 (inactive).
With `O=C(NCCO[N+](=O)[O-])c1cccnc1` [Nicorandil] (20 µM) the figure was 1.03 (inactive); with `CN1CCN(c2c(F)cc3c(=O)c(C(=O)O)cn(CCF)c3c2F)CC1` [Fleroxacin] (20 µM), 1.08 (inactive); with `Cn1c(=O)c2c(ncn2CC(=O)O)n(C)c1=O` [Acefylline] (20 µM), 0.936 (inactive).
With `CC(=O)[C@H]1CC[C@H]2[C@@H]3C[C@H](C)C4=CC(=O)CC[C@]4(C)[C@H]3[C@@H](O)C[C@]12C` [Medrysone] (20 µM) the figure was 1.01 (inactive); with `C=C1c2c(Cl)ccc(O)c2C(O)=C2C(=O)[C@]3(O)C(O)=C(C(N)=O)C(=O)[C@@H](N(C)C)[C@@H]3[C@@H](O)[C@H]12.O=C(O)c1cc(S(=O)(=O)O)ccc1O` [Meclocycline sulfosalicylate] (20 µM), 0.0772 (active).

Source of the values: the supplement of paper PMC12494721.
